Assay [1] is described as follows: S16 Schwann cell PMP22 intronic element beta-lactamase assay (AID 624044; calls by dose curve;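 further: 0% = DMSO and -100% = potassium clavulanate positive control; nearly all actives have a fitted effect of over 15% in size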). In a few lines: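 Beta-lactamase reporter under a PMP22 intronic regulatory element in stable S16 rat Schwann cells; 24 h compound exposure. 460 nm blue signal normalized between DMSO (0%) and potassium clavulanate, with 535 nm FRET tracking viability; curves classed by r2 and response.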

Assay [2] is described as follows: Cytotoxicity counterscreen for NFkB agonists and antagonists (AID 624476). Further: potency means the concentration at half of the fitted maximal effect. On the technique in general: Counterscreens check selectivity or assay interference.
A short description of assay [3]: qHTS Assay for Identification of Small Molecule Antagonists for NFkB Signaling Pathway. (AID 624479; calls by dose curve;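 further: pathway stimulated with TNF alpha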; further: potency means the concentration at half of the fitted maximal effect). A general note: In qHTS, concentration-response curves come from the screen itself.
A short description of assay [4]: Cell Proliferation Assay against the TMD8 Cell Line (AID 651645).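 Further: cells exposed to compound for 48 h before reading.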 Conditions: TMD8 DLBCL cell line proliferation/viability; at 46.1 µM (top of the series) unless noted. In a few lines: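 Cell viability of the ABC DLBCL line TMD8 is measured by CellTiter-Glo luminescence following a 48-hour incubation with compound. Percent activity uses DMSO as 100% and 9.2 uM bortezomib (final) as 0%.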

Assay [5] is described as follows: Cell Proliferation Assay against the HBL1 Cell Line (AID 651646).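 Further: cells exposed to compound for 48 h before reading.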 Conditions: HBL1 DLBCL cells; at 46.1 µM (top of the series) unless noted. In a few lines:
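CellTiter-Glo luminescence after 48 h compound exposure at 37C gives percent activity, with DMSO as 100% and 9.2 uM bortezomib final as 0%. Cells: 500 log-phase HBL1 per well, RPMI plus 5% FBS.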

Assay [6] is described as follows: Cell Proliferation Assay against the TMD8 Cell Line (Caspase readout at 16 hrs) (AID 651712). Further: potency means the concentration at half of the fitted maximal effect. In a few lines: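 Caspase-Glo luminescence measured apoptosis after a 16 h, 37 C compound exposure of TMD8 cells (500 cells/well, 5% FBS RPMI). DMSO set 0% and bortezomib at 9.2 uM final set 100% activity.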

Records with an inconclusive call do not appear. Calls of active or inactive are those of the source. Unless noted, the call rests on the fitted dose curve; in most records, active means well fitted curve in the direction sought with a large enough effect; inconclusive means small, poorly fitted or top-dose-only effect, or another doubt; inactive means no such curve, though single readings can be large; an effect the other way counts as inactive or inconclusive.

In the case of `C[C@H]1C[C@H]2[C@@H]3CCC4=CC(=O)C=C[C@]4(C)[C@@]3(F)[C@@H](O)C[C@]2(C)[C@@]1(O)C(=O)CO`, the Potency entry in assay [1] is “inactive”.
`NC(=O)Nc1cc(-c2ccc(CN3CCOCC3)c(F)c2)sc1C(=O)N[C@H]1CCCNC1`: the figures for the Potency in assay [2], in assay [3] and in assay [6] were 590 nM (active), 4730 nM (active) and 46.9 nM (active), respectively. The viability (% of control) in assay [4] was 1.45%. The viability, percent of control in assay [5] worked out at 10.1%.
In the case of `C[C@@H]1CCN(C(=O)CC#N)C[C@@H]1N(C)c1ncnc2[nH]ccc12`, the Potency entry in assay [2] and in assay [6] was “inactive” each time. For the same compound, the viability (% of control) in assay [4] worked out at 76.9%. In assay [5], the viability, percent of control amounted to 97.5%.
Turning to `Nc1c(Br)cc(Br)cc1CNC1CCC(O)CC1` (configuration not stated), in assay [1], the Potency result is “inactive”.
`O=C(O)CC/C=C\CC[C@H]1[C@@H](N2CCCCC2)[C@@H](O)C[C@@H]1OCc1ccc(-c2ccccc2)cc1`: the Potency result in assay [2], in assay [3] and in assay [6] was “inactive” in each case. Further, the viability (% of control) in assay [4] was found to be 104%. In assay [5], the viability, percent of control came out at 105%.
Turning to `CCCCCCCCCCCCCCCCCCOP(=O)([O-])OC1CC[N+](C)(C)CC1`, the Potency result in assay [2], in assay [3] and in assay [6] was “inactive” throughout. Also, in assay [4], the viability (% of control) was found to be 102% [at 29.8 µM]. For the same compound, in assay [5], the viability, percent of control is 93.3% [at 29.8 µM].
Regarding `CC[C@@H](C(=O)O)C1CC[C@H](C)C([C@@H](C)[C@H](O)[C@H](C)C(=O)[C@H](CC)C2O[C@]3(C=C[C@@H](O)[C@]4(CC[C@@](C)(C5CC[C@](O)(CC)[C@H](C)O5)O4)O3)[C@H](C)C[C@@H]2C)O1` (some centres not stated), the viability (% of control) in assay [4] came to 2.54%. For the same compound, in assay [5], the viability, percent of control was found to be 11.4%.
Take `O=c1cc(C2=CC=CC3Sc4ccccc4SC23)oc(N2CCOCC2)c1` (configuration not stated): the viability (% of control) in assay [4] stood at 10.5%. In assay [5], the viability, percent of control is 31.5%. For the same compound, in assay [6], the Potency is 8330 nM (active).
Turning to `O=S(=O)(O)c1ccc2c(N=Nc3ccc(S(=O)(=O)O)c4ccccc34)c(O)c(S(=O)(=O)O)cc2c1`, the Potency result in assay [1] was “inactive”.

For the origin of these results see PubChem BioAssay (NCATS).
